Screens as filed in PubChem BioAssay.
HT1080 IDH1KD tx: HT-1080 IDH1 knockdown cell toxicity (counter line) | HT-1080 IDH1 knockdown viability, ATP luminescence, 48 h | AID 686971 | Potency, µM (doses to about 46.1 µM), for inactives: at the highest dose activity, negative = toxicity, usual class: cytotoxic | actives 2% (n = 360,000);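 also: potency is read from the fitted curve at half-maximal effect; 0% = DMSO wells and -100% = cell-free medium wells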
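CellTiter-Glo luminescence after 48 h compound exposure at 37 degrees C of IDH1-knockdown HT-1080 cells in 5% FBS RPMI. %Activity scaled between DMSO wells and cell-free media wells, with curves fitted and assigned curve classes.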
TDP1 cell noCPT: qHTS for Inhibitors of human tyrosyl-DNA phosphodiesterase 1 (TDP1): qHTS in cells in absence of CPT; DT40 Tdp1-/- hTDP1 cells, no CPT, ATP luminescence, 48 h; actives 15% (n = 420,000); AID 686978, 2013; Potency, µM (titrated, usually from 46.2 µM), without a hit: at the highest dose activity change, negative = growth inhibition, hits mostly inhibitors; also: potency is read from the fitted curve at half-maximal effect; nearly all actives have a fitted effect of over 55% in size
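Camptothecin absent (DMSO only). Human TDP1-complemented DT40 knockout cells, 400 cells/well, 37 °C for minimum 48 hr; ATP measured via CellTiter-Glo, 30 min dark incubation, luminescence.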
HT1080-NT tox: kills 2HG-producing HT-1080-NT fibrosarcoma cells | actives 1.6% (n = 360,000) | AID 686970 | Potency, µM (highest dose often 46.1 µM), for the others: top-dose activity, negative = less viability, actives largely listed as cytotoxic | HT-1080-NT fibrosarcoma viability, CellTiter-Glo ATP luminescence, 48 h;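 also: NT is the 2HG producing partner of a matched IDH1 knockdown line; potency is read from the fitted curve at half-maximal effect; 0% = DMSO-treated cells and -100% = media-only wells without cells; nearly all actives have a fitted effect of over 55% in size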
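Read-out is CellTiter-Glo luminescence after 10 minutes at room temperature, following 48 hours' compound treatment of HT-1080-NT cells (750 cells/well, RPMI, 5% FBS, 37 degrees C).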
ELG1 repair inh: inhibitors of ELG1-dependent DNA repair in HEK293T cells; HEK293T ELG1-luciferase reporter, luminescence, 16 h; DNA damage induced by 5-fluorouridine; Potency, µM (titrated, usually from 46.1 µM), without a hit: top-dose activity change, negative = inhibition, usual class: inhibitors; actives 2.3% (n = 330,000); AID 504467; also: potency is read from the fitted curve at half-maximal effect; nearly all actives have a fitted effect of over 55% in size
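DMSO vehicle served as the neutral condition. Each well held 2,000 cells given 5-fluorouridine plus compound; after 16 hr at 37 °C/5% CO2, ONE-Glo was added and luciferase measured 30 min later.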
DT40 TDP1 CPT: growth inhibition of DT40 Tdp1-/-;hTDP1 cells with camptothecin (screen for TDP1 inhibitors); chicken DT40 Tdp1-/-;hTDP1 cells + 20 nM CPT, ATP luminescence, 48 h; Potency, µM (titrated, usually from 46.2 µM), for inactives: at the highest dose activity change, negative = growth inhibition, usual class: inhibitors; actives 12% (n = 420,000); AID 686979; also: potency is read from the fitted curve at half-maximal effect; nearly all actives have a fitted effect of over 55% in size
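Chicken DT40 Tdp1-/- cells complemented with human TDP1, 400 cells/well, exposed to compounds plus 20 nM camptothecin for at least 48 h at 37 C; viability read as ATP content by CellTiter-Glo luminescence.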
IL1B secr inh: inhibitors of inflammasome signaling (IL-1 beta secretion); THP-1 LPS/ATP IL-1B secretion, AlphaLISA, 16 h; hits give low values; activity change, % at 57.5 µM; actives 4.7% (n = 360,000); AID 743279; in the data active = activity change below about -50%; inconclusive = mostly about -30% to -49%
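Secreted IL-1B measured by AlphaLISA bead assay after 16 h compound exposure of THP-1 cells; compounds (final up to 57.5 uM) added 1 h before LPS (250 ng/mL) and ATP (1.25 mM) stimulation; lower signal means less secretion.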
Numbers without * were called inactive; ! = not active in a repeat; [ ] = remark or other dose. This is a sample that favours compounds with a hit; in the whole collection about 19% have one here. Unless noted, calls follow the shape of the dose curve; as a rule, active = well fitted curve in the direction sought with a large enough effect; inconclusive = small, poorly fitted or top-dose-only effect, or another doubt; inactive = no such curve, though single readings can be large; an effect the other way counts as inactive or inconclusive. Unless noted, % is scaled to controls: 0 for no effect and ±100 for the full control effect.

For OC[C@H]1O[C@@H](n2cnc3cc(Cl)c(Cl)cc32)[C@H](O)[C@@H]1O the results were HT1080 IDH1KD tx inconclusive, TDP1 cell noCPT 14.6µM*, HT1080-NT tox inconclusive, ELG1 repair inh 8.91µM*, DT40 TDP1 CPT inconclusive and IL1B secr inh -69.5*.
Screening Cc1ccccc1C(=O)Nc1ccc2nc(SCC(=O)N(C)c3ccccc3)sc2c1 returned TDP1 cell noCPT 14.6µM* and DT40 TDP1 CPT inconclusive.
CN1CCN(c2ccccc2NC(=O)c2ccc(-c3ccc(Cl)c(Cl)c3)o2)CC1 was read as HT1080 IDH1KD tx -1.6%, TDP1 cell noCPT inconclusive, HT1080-NT tox -3.6%, ELG1 repair inh 18.5%, DT40 TDP1 CPT 18.4µM* and IL1B secr inh -77.7*.
`CN1[C@@H]2CC[C@H]1CC(O[C@@H](c1ccccc1)c1ccc(Cl)cc1)C2` (some centres undefined) gave TDP1 cell noCPT 4.22µM* and DT40 TDP1 CPT 2.66µM*.
`CN1CC[C@@]23CCCCC2C1Cc1ccc(O)cc13` (some centres undefined) gave TDP1 cell noCPT -1.6%[9.04 µM] and DT40 TDP1 CPT 9.4%[9.04 µM].
`COCCNC(=O)c1c(N)n(Cc2ccco2)c2nc3ccccc3nc12` gave HT1080 IDH1KD tx inconclusive, TDP1 cell noCPT inconclusive, HT1080-NT tox -28.0%, ELG1 repair inh 13µM*, DT40 TDP1 CPT inconclusive and IL1B secr inh -5.6.
Screening CC(CCc1ccccc1)NC(C)C(O)c1ccc(O)cc1 (centres undefined) returned HT1080 IDH1KD tx -1.4%, TDP1 cell noCPT 23.1µM*!, HT1080-NT tox 0.2%, ELG1 repair inh -25.6%, DT40 TDP1 CPT inconclusive and IL1B secr inh -23.0.
CCCCOP(=O)(OCCCC)C(O)c1ccc(Br)cc1 (centres undefined) was read as HT1080 IDH1KD tx 11.6%, TDP1 cell noCPT 18.4µM*, HT1080-NT tox 5.7%, ELG1 repair inh -7.6%, DT40 TDP1 CPT 23.1µM* and IL1B secr inh -3.6.
Screening CC1(C)[C@H](C=C(Cl)Cl)[C@H]1C(=O)OCc1c(F)c(F)cc(F)c1F returned TDP1 cell noCPT -4.1% and DT40 TDP1 CPT 29.6%.
Screening CC1(C)C(C(=O)NCc2ccco2)C1(C)C returned HT1080 IDH1KD tx -2.7%, TDP1 cell noCPT -16.5%, HT1080-NT tox 0.6%, ELG1 repair inh -1.9%, DT40 TDP1 CPT 6.2% and IL1B secr inh 0.0.
Screening C=C(C)C1Cc2c(ccc3c(=O)c4c(oc23)COc2cc(OC)c(OC)cc2-4)O1 (centres undefined) returned TDP1 cell noCPT -23.3%[9.04 µM] and DT40 TDP1 CPT -11.6%[9.04 µM].
Screening Cc1ccc(CN2C3CCCC2CC(NC(=S)NCc2ccccc2)C3)cc1 (centres undefined) returned HT1080 IDH1KD tx inconclusive, TDP1 cell noCPT inconclusive, HT1080-NT tox 23.1µM*, ELG1 repair inh -4.4%, DT40 TDP1 CPT inconclusive and IL1B secr inh -64.5*.
`CC(C)C(=O)Nc1ccc([N+](=O)[O-])c(C(F)(F)F)c1` gave HT1080 IDH1KD tx -19.8%, TDP1 cell noCPT 13µM*, HT1080-NT tox -8.3%, ELG1 repair inh -29.2%, DT40 TDP1 CPT 13.3µM* and IL1B secr inh 8.4.
For COc1ccc2c(c1OC)C(=O)OC2C1c2cc3c(cc2CCN1C)OCO3 (centres undefined) the results were HT1080 IDH1KD tx 1.4%, TDP1 cell noCPT 3.0%, HT1080-NT tox 6.4%, ELG1 repair inh inconclusive, DT40 TDP1 CPT 0.2% and IL1B secr inh 10.8.
`NCc1cc(=O)[nH]o1` gave HT1080 IDH1KD tx 5.9%, TDP1 cell noCPT -6.0%, HT1080-NT tox 24.9%, ELG1 repair inh -0.5%, DT40 TDP1 CPT -1.7% and IL1B secr inh 0.0.
CC1(C)S[C@@H]2[C@H](N)C(=O)N2[C@H]1C(=O)O was read as TDP1 cell noCPT -5.2%[9.04 µM] and DT40 TDP1 CPT -8.1%[9.04 µM].
For CC(C)c1ccc(Oc2cccc3c2S(=O)(=O)N(C2CCCC2)CC(COCc2ccccc2)O3)cc1 (centres undefined) the results were HT1080 IDH1KD tx -0.1%, TDP1 cell noCPT 9.2µM*, HT1080-NT tox -6.3%, DT40 TDP1 CPT 10.3µM* and IL1B secr inh -23.7.
Screening CCOC(=O)C1=CC(=C2C(=O)N(CC)C(=S)N(CC)C2=O)c2ccccc2O1 returned HT1080 IDH1KD tx 4.1%, TDP1 cell noCPT -9.4%, HT1080-NT tox 4.9%, ELG1 repair inh 2.1%, DT40 TDP1 CPT 1.4% and IL1B secr inh -15.2.
Screening C#CCC(Cc1cnc2nc(N)nc(N)c2n1)c1ccc(C(=O)N[C@@H](CCC(=O)O)C(=O)O)cc1 (some centres undefined) returned TDP1 cell noCPT 0.0237µM* and DT40 TDP1 CPT 0.0335µM*.
`COC(=O)c1c(NC(=O)C2CC=CCC2C(=O)O)sc2c1CCCCC2` (centres undefined) gave HT1080 IDH1KD tx -2.8%, TDP1 cell noCPT inconclusive, HT1080-NT tox -0.1%, ELG1 repair inh inconclusive, DT40 TDP1 CPT -22.8% and IL1B secr inh -1.1.
CN1C(=O)NC(=O)/C(=C/c2ccc([N+](=O)[O-])s2)C1=O was read as HT1080 IDH1KD tx -7.6%, TDP1 cell noCPT 3.26µM*, HT1080-NT tox -25.4%, ELG1 repair inh -17.0%, DT40 TDP1 CPT 4.11µM* and IL1B secr inh -18.5.
For Nc1ccccc1Cl the results were HT1080 IDH1KD tx 6.5%, TDP1 cell noCPT -7.1%, HT1080-NT tox -6.2%, ELG1 repair inh 6.2%, DT40 TDP1 CPT 8.3% and IL1B secr inh -8.0.
COc1ccc(CCNCc2sccc2C)cc1 was read as HT1080 IDH1KD tx 1.6%, TDP1 cell noCPT -5.4%, HT1080-NT tox 0.4%, ELG1 repair inh 21.1%, DT40 TDP1 CPT inconclusive and IL1B secr inh inconclusive.
CC(=O)O[C@@H]1/C=C/[C@](C)(O)C[C@@H](C)C/C=C/[C@H]2[C@@H]3O[C@]3(C)[C@@H](C)[C@H]3[C@H](Cc4ccccc4)NC(=O)[C@@]312 was read as HT1080 IDH1KD tx inconclusive, TDP1 cell noCPT 0.461µM*, HT1080-NT tox -20.8%, DT40 TDP1 CPT 0.517µM* and IL1B secr inh -0.4.
Screening CNS(=O)(=O)c1ccc(-c2ccc(C=C3C(=O)NC(=O)NC3=O)o2)cc1 returned HT1080 IDH1KD tx 8.5%, TDP1 cell noCPT -21.2%, HT1080-NT tox 28.8%, ELG1 repair inh 8.4%, DT40 TDP1 CPT -5.6% and IL1B secr inh 5.1.
O=C(CCC1CCN(Cc2ccccc2)CC1)c1ccc2c(c1)NCCCC2 was read as TDP1 cell noCPT 11.9µM* and DT40 TDP1 CPT inconclusive.
